Data published in PubChem BioAssay AID588651 (The Scripps Research Institute Molecular Screening Center, 2011).
Values without a mark were called inactive. Active and inactive are the calls of the source. No stated cut-off is given here; in the data, active means inhibition above about 65%; inactive means the rest.

What follows are compounds tested on Fam108b (assay: Fam108b inhibitors and proteome off-target selectivity – biochemical, gel-based ABPP, recombinant soluble Fam108b, HTS hits, complex proteome, late-stage follow-up (AID 588651;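 further: Fam108b spiked into mouse brain membrane proteome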)). Conditions: FP-rhodamine labeling in proteome, at 20 µM, hits give high values.

Structure (SMILES) | inhibition
COc1ccc(C=NNC(=O)c2ccc(O)cc2)cc1CN1CCCc2ccccc21 | 40%
O=C1NC(=S)/C(=C\c2ccc(-c3ccccc3Cl)o2)S1 | 0%
Oc1cccc2cc3cccc(O)c3c(O)c12 | 85% (active)
CCOc1cc(/C=C2\C(=O)N(c3nc(-c4ccc(Br)cc4)cs3)N=C2c2ccccc2)ccc1O | 70% (active)
Oc1ccccc1C1Nc2cccc3cccc(c23)N1 | 0%
CN(c1ccccc1)S(=O)(=O)c1ccc(NC(=O)c2ccc(-c3ccccc3)cc2)cc1 | 40%
Cc1cc(C(C#N)c2ccc(Cl)cc2)c(Cl)cc1NC(=O)c1cc(I)cc(I)c1O (centres undefined) | 50%
Oc1ccc(C=NNc2ccnc3cc(Cl)ccc23)cc1O | 65% (active)
Cc1ccc(S(=O)(=O)/N=C2\C=C(Nc3cccc(C(=O)O)c3)C(=O)c3ccccc32)cc1 | 0%
Cc1ccc(-n2c(O)c(/C=N/Nc3ccc(S(=O)(=O)N4CCOCC4)cc3[N+](=O)[O-])c3ccccc3c2=O)c(C)c1 | 40%
O=C1C(Cl)=C(N2CCC(C(=O)O)CC2)C(=O)c2ccccc21 | 0%
Cc1cc(Nc2ccc(Cl)cc2)nc(NCc2ccccc2)n1 | 0%
Cc1cccc(N=Cc2nc(-c3ccccc3Br)oc2O)n1 | 10%
Cc1ccc(C)c(-n2c3nc(=O)[nH]c(=O)c-3cc3cc([N+](=O)[O-])ccc32)c1 | 0%
Cn1c(O)c(C=NNC(=O)c2cc3ccccc3cc2O)c2ccccc21 | 35%
Cc1ccc(S(=O)(=O)Nc2ccccc2C(=O)Nc2nc(-c3ccc(F)cc3)cs2)cc1 | 40%
COc1ccc(S(=O)(=O)/N=C2\C=C(Nc3ccc(O)cc3)C(=O)c3ccccc32)cc1 | 25%

Structure (SMILES) | inhibition
Cc1nc2scc(-c3ccc(Cl)cc3)c2c(=O)o1 | 95% (active)
CC1(C)CC(=O)C2=C(C1)c1c(ccc3ccccc13)NC2c1cc([N+](=O)[O-])cc([N+](=O)[O-])c1O (centres undefined) | 50%
CCc1ccc(S(=O)(=O)/N=C2\C=C(Nc3cccc(C(=O)O)c3)C(=O)c3ccccc32)cc1 | 0%
O=c1oc(-c2ccccc2Cl)nc2ccsc12 | 95% (active)
Cc1c(O)ccc(C=NNc2nc(-c3cccnc3)nc3ccccc23)c1O | 85% (active)
Oc1oc(-c2ccccc2Br)nc1C=Nc1ccccn1 | 90% (active)
COc1ccc2oc(=O)c(-c3csc(Nc4cccc(O)c4)n3)cc2c1 | 0%
COc1cc2c(cc1NC(=S)Nc1cccc(C(F)(F)F)c1)oc1ccccc12 | 20%
Cn1c2ccccc2c2cc(C=NNC(=O)c3cc(O)ccc3O)ccc21 | 80% (active)
O=C1C(SCCO)=C(SCCO)C(=O)c2ccccc21 | 50%
O=C(CCCSc1ccccc1)Nc1nc(-c2ccco2)c(-c2ccco2)s1 | 0%
Oc1ccc(C2Nc3cccc4cccc(c34)N2)c(O)c1 | 0%
COc1cccc2c1C(=O)c1c(O)c3c(c(O)c1C2=O)C[C@@](O)(C(=O)CO)C[C@@H]3O[C@H]1C[C@H](N)[C@H](O)[C@H](C)O1 | 0%
COc1ccc(-c2csc3nc(-c4ccccc4OC)oc(=O)c23)cc1 | 80% (active)
COc1cc2c(cc1NC(=O)Nc1ccccc1)oc1ccccc12 | 0%
COc1cc2cc(C(=O)NN=Cc3ccccc3Cl)[nH]c2cc1OC | 10%
CC1=CC(=O)c2c(O)ccc(O)c2C1=O | 50%
